Some test systems named below: NLK; PAK1; PAK2; PAK3; PAK4; PAK6; PAK7; PDGFRA; PDGFRB; PDPK1; PFTAIRE2; PHKG1; PHKG2; PIK3C2B.
Settings in all cases: concentration: 1 μM, replicates: in singlicate; n = 1
A further test has as its system T1, NIM1.
T1 construct: gene MGC42105

The test system of a further test is T2, OSR1.
T2 construct: gene OXSR1

A further test deals with T3, PCTK1.
T3 construct: gene CDK16

The subject of a further test is T4, PCTK2.
T4 construct: gene CDK17

The test system of another test is T5, PCTK3.
T5 construct: gene CDK18

In the next test the test system is T6, PFTK1.
T6 construct: gene CDK14
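Further: KINOMEscan kinase panel screen.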

In the case of `O=C(Nc1ccccc1F)NC1CCN(c2ccnc(Nc3ccc(F)cc3)n2)CC1` [GSK1379800], the “%Inh” value is on record as 32% in the test with NIM1; 12% in the test with NLK; 0% in the test with OSR1; 1% with PAK1; 0% in the test with PAK2; 0% in the test on PAK3. The “%Inh” value with PAK4, in the test with PAK6, in the test on PAK7, in the test on PCTK1, in the test with PCTK2 and in the test on PCTK3 was 0% each time. In addition, the “%Inh” value is listed as 0% in the test on PDGFRA; 11% in the test on PDGFRB; 0% with PDPK1; 5% in the test on PFTAIRE2; 15% in the test with PFTK1; 0% in the test with PHKG1. For the same compound, the “%Inh” value in the test on PHKG2 and in the test with PIK3C2B was 0% in each case.

Regarding `COC(=O)Nc1nc2ccc(Oc3ccc(NC(=O)Nc4cc(C(F)(F)F)ccc4F)cc3)cc2n1C.Cl` [GW692089], the “%Inh” value in the test on NIM1 came out at 32%; in the test with NLK, 8%; in the test with OSR1, 0%; with PAK1, 0%; in the test on PAK2 it was 0%; in the test on PAK3, 6%. Moreover, the “%Inh” value with PAK4 was 0%; in the test with PAK6, 0%; with PAK7, 0%; in the test on PCTK1, 0%; in the test with PCTK2 it was 0%; with PCTK3 it was 12%. For the same compound, the “%Inh” value came out at 78% with PDGFRA; 100% in the test with PDGFRB; 0% in the test with PDPK1; 6% in the test on PFTAIRE2; 4% in the test with PFTK1; 0% in the test with PHKG1. In addition, the “%Inh” value with PHKG2 and in the test with PIK3C2B was 0% throughout.

Regarding `COc1cc(Nc2nccc(-c3c(-c4cccc(NC(=O)c5c(F)cccc5F)c4)nn4ncccc34)n2)cc(OC)c1OC` [GSK327238], the “%Inh” value stood at 0% in the test on NIM1; 82% with NLK; 19% in the test with OSR1; 70% in the test with PAK1; 9% with PAK2; 36% with PAK3. The “%Inh” value turned out to be 0% in the test with PAK4; 11% in the test on PAK6; 41% in the test with PAK7; 11% in the test with PCTK1; 0% in the test with PCTK2; 5% in the test on PCTK3. Besides, the “%Inh” value with PDGFRA amounted to 90.2%; in the test with PDGFRB it was 100%; in the test on PDPK1, 16%; in the test on PFTAIRE2, 4%; with PFTK1, 5%; in the test on PHKG1 it was 0%. Besides, the results for the “%Inh” value in the test on PHKG2 and with PIK3C2B were 3% and 0%, respectively.

On to `COc1cc(Nc2nccc(N3CCC(NC(=O)c4cc5ccccc5s4)C3)n2)cc(OC)c1OC` (stereo not drawn) [GSK1379760], for which the “%Inh” value in the test with NIM1 was determined as 6%; with NLK it was 0%; with OSR1, 2%; in the test with PAK1 it was 4%; in the test with PAK2, 2%; in the test with PAK3, 9%. The “%Inh” value stood at 0% in the test on PAK4; 0% in the test with PAK6; 0% with PAK7; 0% in the test on PCTK1; 9% in the test with PCTK2; 20% with PCTK3. Further, the “%Inh” value with PDGFRA was 0%; in the test on PDGFRB it was 44%; in the test with PDPK1 it was 50%; with PFTAIRE2, 7%; in the test with PFTK1, 0%; with PHKG1, 12%. Also, the “%Inh” value in the test on PHKG2 and in the test on PIK3C2B was 0% each time.

As to `Nc1ncnc2c1nc(-c1ccccc1)n2-c1ccccc1` [SKF-97293], the “%Inh” value is 66% in the test on NIM1; 0% with NLK; 39% with OSR1; 29% in the test on PAK1; 56% with PAK2; 27% with PAK3. For the same compound, the “%Inh” value is given as 16% with PAK4; 8% with PAK6; 0% in the test with PAK7; 9% in the test with PCTK1; 0% with PCTK2; 0% with PCTK3. For the same compound, the “%Inh” value with PDGFRA was found to be 36%; in the test with PDGFRB, 0%; in the test on PDPK1, 2%; with PFTAIRE2, 6%; with PFTK1, 25%; with PHKG1 it was 17%. The “%Inh” value in the test with PHKG2 turned out to be 0%; with PIK3C2B it was 4%.

On to `CN1CCN(Cc2cccc(-c3ccc4c(Nc5ccc(Oc6ccccc6)cc5)ccnc4c3)c2)CC1` [GW578342], for which the “%Inh” value in the test with NIM1 was found to be 22%; with NLK, 41%; in the test with OSR1, 4%; in the test on PAK1, 16%; with PAK2, 0%; in the test on PAK3 it was 29%. The “%Inh” value in the test on PAK4 is reported as 0%; in the test with PAK6, 0%; in the test on PAK7, 0%; with PCTK1, 0%; in the test with PCTK2, 69%; in the test on PCTK3, 20%. Further, the “%Inh” value in the test on PDGFRA was found to be 94.3%; in the test on PDGFRB it was 98.9%; in the test on PDPK1, 0%; in the test with PFTAIRE2, 14%; in the test with PFTK1 it was 23%; in the test on PHKG1, 1%. The “%Inh” value in the test with PHKG2 and in the test with PIK3C2B was 0% throughout.

Regarding `CN(C)S(=O)(=O)c1cc(-c2ccc3nccc(-c4cccc(S(N)(=O)=O)c4)c3c2)cnc1N` [GSK1669921], the “%Inh” value is listed as 11% with NIM1; 4% in the test with NLK; 0% with OSR1; 7% in the test with PAK1; 21% with PAK2; 39% in the test on PAK3. Besides, the “%Inh” value in the test with PAK4 stood at 1%; with PAK6 it was 3%; in the test on PAK7, 0%; with PCTK1 it was 5%; in the test on PCTK2 it was 0%; in the test with PCTK3, 0%. Besides, the “%Inh” value in the test on PDGFRA is given as 0%; in the test with PDGFRB, 16%; with PDPK1, 9%; with PFTAIRE2 it was 31%; in the test on PFTK1, 17%; in the test on PHKG1 it was 0%. Also, the “%Inh” value with PHKG2 amounted to 8%; with PIK3C2B it was 95.5%.

`Cl.Cl.NCC(C(=O)Nc1cc(Br)c(-c2ccnc3[nH]ccc23)s1)c1ccccc1` (stereo not drawn) [GSK1269851]: the “%Inh” value in the test with NIM1 is reported as 11%; with NLK, 0%; in the test with OSR1 it was 36%; in the test on PAK1, 17%; in the test with PAK2, 32%; in the test on PAK3, 27%. Moreover, the “%Inh” value with PAK4 turned out to be 0%; with PAK6 it was 0%; in the test on PAK7, 51%; in the test with PCTK1, 11%; in the test with PCTK2, 6%; with PCTK3 it was 0%. The “%Inh” value in the test with PDGFRA is given as 0%; in the test on PDGFRB, 38%; in the test with PDPK1 it was 0%; in the test on PFTAIRE2 it was 24%; in the test on PFTK1, 28%; with PHKG1, 49%. For the same compound, the “%Inh” value with PHKG2 and in the test on PIK3C2B was 0% each time.

As for `COc1cc2c(cc1OCCN1CCNCC1)ncc1c3ccc(C#N)cc3[nH]c21`, the “%Inh” value with NIM1 came to 66%; in the test with NLK, 0%; in the test on OSR1 it was 20%; with PAK1, 0%; in the test on PAK2 it was 4%; with PAK3, 0%. In addition, the “%Inh” value is 0% in the test on PAK4; 8% with PAK6; 0% with PAK7; 16% with PCTK1; 9% in the test on PCTK2; 0% in the test with PCTK3. In addition, the “%Inh” value was found to be 96.4% in the test with PDGFRA; 89% with PDGFRB; 9% with PDPK1; 53% in the test on PFTAIRE2; 9% with PFTK1; 98.7% in the test on PHKG1. Besides, the “%Inh” value in the test on PHKG2 was 99.3%; in the test with PIK3C2B, 0%.

For the origin of these results see paper PMC5540273 (PLoS ONE, 2017).
